# Experimental data: paper PMC11006913
# Residue numbers refer to the chain shown, from its start.
# Columns and labels:
# Test in all cases: PBM; 200 nM protein, PBS
# Details in all cases: dsDNA, one strand shown
# SHOX [1] = molecular target: SHOX (Homo sapiens, UniProt O15266 103-189)
# HOXB9 [2] = molecular target: HOXB9 (Homo sapiens, UniProt P17482 171-250, T197M)
# HOXB9 [3] = molecular target: HOXB9 (Homo sapiens, UniProt P17482 171-250)
# SHOX [4] = molecular target: SHOX (Homo sapiens, UniProt O15266 103-189, R173C)
# HOXB9 [5] = molecular target: HOXB9 (Homo sapiens, UniProt P17482 171-250, R186Q)
# NKX3-2 [6] = molecular target: NKX3-2 (Homo sapiens, UniProt P78367 192-278, P234S)
# NKX3-2 [7] = molecular target: NKX3-2 (Homo sapiens, UniProt P78367 192-278)
# HOXA4 [8] = molecular target: HOXA4 (Homo sapiens, UniProt Q00056 201-287, W262R)
# HOXB6 [9] = molecular target: HOXB6 (Homo sapiens, UniProt P17509 132-218, K202E)
# HOXA4 [10] = molecular target: HOXA4 (Homo sapiens, UniProt Q00056 201-287, R217L)
# HOXA4 [11] = molecular target: HOXA4 (Homo sapiens, UniProt Q00056 201-287)
# HOXA4 [12] = molecular target: HOXA4 (Homo sapiens, UniProt Q00056 201-287, W262F)
# HOXB6 [13] = molecular target: HOXB6 (Homo sapiens, UniProt P17509 132-218)
# VENTX [14] = molecular target: T1, VENTX (Homo sapiens, UniProt O95231 78-163, R121Q)
# T1 sequence: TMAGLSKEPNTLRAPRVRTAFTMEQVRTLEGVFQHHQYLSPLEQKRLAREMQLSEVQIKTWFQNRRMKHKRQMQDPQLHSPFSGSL
# VENTX [15] = molecular target: T2, VENTX (Homo sapiens, UniProt O95231 78-163)
# T2 sequence: T1 sequence with Q44R
# PAX4 [16] = molecular target: T3, PAX4 (Homo sapiens, UniProt O43316 9-242, R200K)
# T3 sequence: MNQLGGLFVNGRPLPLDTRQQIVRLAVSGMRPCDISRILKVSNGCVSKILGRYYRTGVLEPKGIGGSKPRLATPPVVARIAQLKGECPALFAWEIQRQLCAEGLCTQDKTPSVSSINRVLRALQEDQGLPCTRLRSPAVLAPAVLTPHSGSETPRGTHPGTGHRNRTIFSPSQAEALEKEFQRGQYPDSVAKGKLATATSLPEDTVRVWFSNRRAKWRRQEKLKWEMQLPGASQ
# VENTX [17] = molecular target: T4, VENTX (Homo sapiens, UniProt O95231 78-163, Y115F)
# T4 sequence: T1 sequence with Y38F, Q44R
# PAX4 [18] = molecular target: T5, PAX4 (Homo sapiens, UniProt O43316 9-242)
# T5 sequence: T3 sequence with K192R
# PAX4 [19] = molecular target: T6, PAX4 (Homo sapiens, UniProt O43316 9-242, R200Q)
# T6 sequence: T3 sequence with K192Q
# PAX4 [20] = molecular target: T7, PAX4 (Homo sapiens, UniProt O43316 9-242, F177V)
# T7 sequence: T3 sequence with F169V, K192R
# PAX4 [21] = molecular target: T8, PAX4 (Homo sapiens, UniProt O43316 9-242, F177Y)
# T8 sequence: T3 sequence with F169Y, K192R
# PAX4 [22] = molecular target: T9, PAX4 (Homo sapiens, UniProt O43316 9-242, R227W)
# T9 sequence: T3 sequence with K192R, R219W
# HOXA7 [23] = molecular target: HOXA7 (Homo sapiens, UniProt P31268 116-202)
# ALX4 [24] = molecular target: ALX4 (Homo sapiens, UniProt Q9H161 200-286)
# ALX4 [25] = molecular target: ALX4 (Homo sapiens, UniProt Q9H161 200-286, Q225E)
# VAX1 [26] = molecular target: VAX1 (Homo sapiens, UniProt Q5SQQ9 86-172)
# VAX1 [27] = molecular target: VAX1 (Homo sapiens, UniProt Q5SQQ9 86-172, T142I)
# HOXA7 [28] = molecular target: HOXA7 (Homo sapiens, UniProt P31268 116-202, W177C)
# VAX1 [29] = molecular target: VAX1 (Homo sapiens, UniProt Q5SQQ9 86-172, K157R)
# HOXC9 [30] = molecular target: HOXC9 (Homo sapiens, UniProt P31274 178-260, K195R)
# HOXC9 [31] = molecular target: HOXC9 (Homo sapiens, UniProt P31274 178-260)
# MSX2 [32] = molecular target: MSX2 (Homo sapiens, UniProt P35548 130-214, R199I)
# HOXC9 [33] = molecular target: HOXC9 (Homo sapiens, UniProt P31274 178-260, R193K)
# MSX2 [34] = molecular target: MSX2 (Homo sapiens, UniProt P35548 130-214)
# HOXC9 [35] = molecular target: HOXC9 (Homo sapiens, UniProt P31274 178-260, R222W)
# MSX2 [36] = molecular target: MSX2 (Homo sapiens, UniProt P35548 130-214, F161Y)
# Sequence of MSX2 (Homo sapiens, UniProt P35548 130-214, F161Y) (P35548 130-214 F161Y): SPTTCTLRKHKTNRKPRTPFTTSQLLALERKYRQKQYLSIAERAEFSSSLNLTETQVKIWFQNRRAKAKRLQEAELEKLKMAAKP
# Sequence of HOXA4 (Homo sapiens, UniProt Q00056 201-287, W262R) (Q00056 201-287 W262R): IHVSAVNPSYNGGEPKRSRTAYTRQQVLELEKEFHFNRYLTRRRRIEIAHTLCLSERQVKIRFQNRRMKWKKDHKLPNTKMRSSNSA
# Sequence of HOXA4 (Homo sapiens, UniProt Q00056 201-287, W262F) (Q00056 201-287 W262F): as the sequence (Q00056 201-287 W262R) above, with R62F counted along it
# Sequence of SHOX (Homo sapiens, UniProt O15266 103-189) (O15266 103-189): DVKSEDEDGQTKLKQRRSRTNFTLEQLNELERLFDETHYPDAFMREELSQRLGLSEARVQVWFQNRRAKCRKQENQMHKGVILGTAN
# Sequence of SHOX (Homo sapiens, UniProt O15266 103-189, R173C) (O15266 103-189 R173C): as the sequence (O15266 103-189) above, with R71C counted along it
# Sequence of HOXA4 (Homo sapiens, UniProt Q00056 201-287) (Q00056 201-287): as the sequence (Q00056 201-287 W262R) above, with R62W counted along it
# Sequence of HOXA4 (Homo sapiens, UniProt Q00056 201-287, R217L) (Q00056 201-287 R217L): as the sequence (Q00056 201-287 W262R) above, with R17L, R62W counted along it
# Sequence of HOXB6 (Homo sapiens, UniProt P17509 132-218, K202E) (P17509 132-218 K202E): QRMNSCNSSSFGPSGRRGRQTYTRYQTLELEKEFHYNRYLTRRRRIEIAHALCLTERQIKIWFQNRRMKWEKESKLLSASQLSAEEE
# Sequence of HOXB6 (Homo sapiens, UniProt P17509 132-218) (P17509 132-218): as the sequence (P17509 132-218 K202E) above, with E71K counted along it
# Sequence of HOXB9 (Homo sapiens, UniProt P17482 171-250) (P17482 171-250): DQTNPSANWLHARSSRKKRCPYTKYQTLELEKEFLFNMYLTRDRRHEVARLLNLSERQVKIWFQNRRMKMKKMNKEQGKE
# Sequence of VAX1 (Homo sapiens, UniProt Q5SQQ9 86-172, K157R) (Q5SQQ9 86-172 K157R): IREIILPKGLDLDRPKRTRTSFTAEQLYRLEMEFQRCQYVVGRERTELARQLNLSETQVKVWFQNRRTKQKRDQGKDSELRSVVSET
# Sequence of MSX2 (Homo sapiens, UniProt P35548 130-214, R199I) (P35548 130-214 R199I): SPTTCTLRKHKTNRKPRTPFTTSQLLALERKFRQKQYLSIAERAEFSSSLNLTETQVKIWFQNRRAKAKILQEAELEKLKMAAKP
# Sequence of ALX4 (Homo sapiens, UniProt Q9H161 200-286) (Q9H161 200-286): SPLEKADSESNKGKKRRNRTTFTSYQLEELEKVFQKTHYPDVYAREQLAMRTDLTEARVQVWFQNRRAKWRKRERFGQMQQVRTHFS
# Sequence of HOXA7 (Homo sapiens, UniProt P31268 116-202, W177C) (P31268 116-202 W177C): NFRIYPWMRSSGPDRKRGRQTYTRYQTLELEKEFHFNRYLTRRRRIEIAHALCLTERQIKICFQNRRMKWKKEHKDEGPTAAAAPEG
# Sequence of VAX1 (Homo sapiens, UniProt Q5SQQ9 86-172) (Q5SQQ9 86-172): as the sequence (Q5SQQ9 86-172 K157R) above, with R72K counted along it
# Sequence of HOXC9 (Homo sapiens, UniProt P31274 178-260, K195R) (P31274 178-260 K195R): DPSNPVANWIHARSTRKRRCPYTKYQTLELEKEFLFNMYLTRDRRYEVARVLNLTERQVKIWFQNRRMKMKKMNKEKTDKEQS
# Sequence of VAX1 (Homo sapiens, UniProt Q5SQQ9 86-172, T142I) (Q5SQQ9 86-172 T142I): as the sequence (Q5SQQ9 86-172 K157R) above, with T57I, R72K counted along it
# Sequence of HOXB9 (Homo sapiens, UniProt P17482 171-250, T197M) (P17482 171-250 T197M): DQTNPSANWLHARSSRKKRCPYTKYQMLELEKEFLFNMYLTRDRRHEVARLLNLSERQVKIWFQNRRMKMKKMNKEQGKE
# Sequence of NKX3-2 (Homo sapiens, UniProt P78367 192-278) (P78367 192-278): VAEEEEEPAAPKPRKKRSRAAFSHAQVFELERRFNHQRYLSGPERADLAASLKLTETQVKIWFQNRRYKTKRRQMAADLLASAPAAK
# Sequence of HOXC9 (Homo sapiens, UniProt P31274 178-260, R222W) (P31274 178-260 R222W): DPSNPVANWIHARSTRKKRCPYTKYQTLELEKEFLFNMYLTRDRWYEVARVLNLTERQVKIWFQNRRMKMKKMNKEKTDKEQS
# Sequence of HOXC9 (Homo sapiens, UniProt P31274 178-260) (P31274 178-260): as the sequence (P31274 178-260 R222W) above, with W45R counted along it
# Sequence of ALX4 (Homo sapiens, UniProt Q9H161 200-286, Q225E) (Q9H161 200-286 Q225E): as the sequence (Q9H161 200-286) above, with Q26E counted along it
# Sequence of HOXA7 (Homo sapiens, UniProt P31268 116-202) (P31268 116-202): as the sequence (P31268 116-202 W177C) above, with C62W counted along it
# Sequence of MSX2 (Homo sapiens, UniProt P35548 130-214) (P35548 130-214): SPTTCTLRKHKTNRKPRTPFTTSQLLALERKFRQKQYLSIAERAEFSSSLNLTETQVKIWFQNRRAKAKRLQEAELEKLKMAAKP
# Sequence of HOXC9 (Homo sapiens, UniProt P31274 178-260, R193K) (P31274 178-260 R193K): as the sequence (P31274 178-260 R222W) above, with R16K, W45R counted along it
# Sequence of NKX3-2 (Homo sapiens, UniProt P78367 192-278, P234S) (P78367 192-278 P234S): as the sequence (P78367 192-278) above, with P43S counted along it
# Sequence of HOXB9 (Homo sapiens, UniProt P17482 171-250, R186Q) (P17482 171-250 R186Q): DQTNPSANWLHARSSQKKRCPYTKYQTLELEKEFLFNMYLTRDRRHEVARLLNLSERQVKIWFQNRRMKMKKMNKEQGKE
sequence,measurement,setting,value
GCCGGGCA,binding signal,SHOX [1],"7.25 upbm affinity estimate (log intensity, higher = more binding, comparable within an allelic series)"
same,binding signal,HOXB9 [2],"8.48 upbm affinity estimate (log intensity, higher = more binding, comparable within an allelic series)"
same,binding signal,HOXB9 [3],"8.45 upbm affinity estimate (log intensity, higher = more binding, comparable within an allelic series)"
same,binding signal,SHOX [4],"7.18 upbm affinity estimate (log intensity, higher = more binding, comparable within an allelic series)"
same,binding signal,HOXB9 [5],"8.59 upbm affinity estimate (log intensity, higher = more binding, comparable within an allelic series)"
same,binding signal,NKX3-2 [6],"10.6 upbm affinity estimate (log intensity, higher = more binding, comparable within an allelic series)"
same,binding signal,NKX3-2 [7],"10.6 upbm affinity estimate (log intensity, higher = more binding, comparable within an allelic series)"
CAGGGAGG,binding signal,SHOX [1],"6.88 upbm affinity estimate (log intensity, higher = more binding, comparable within an allelic series)"
same,binding signal,HOXA4 [8],"9.65 upbm affinity estimate (log intensity, higher = more binding, comparable within an allelic series)"
same,binding signal,HOXB6 [9],"8.81 upbm affinity estimate (log intensity, higher = more binding, comparable within an allelic series)"
same,binding signal,HOXA4 [10],"9.79 upbm affinity estimate (log intensity, higher = more binding, comparable within an allelic series)"
same,binding signal,SHOX [4],"7 upbm affinity estimate (log intensity, higher = more binding, comparable within an allelic series)"
same,binding signal,HOXA4 [11],"9.91 upbm affinity estimate (log intensity, higher = more binding, comparable within an allelic series)"
same,binding signal,HOXA4 [12],"9.86 upbm affinity estimate (log intensity, higher = more binding, comparable within an allelic series)"
same,binding signal,HOXB6 [13],"8.85 upbm affinity estimate (log intensity, higher = more binding, comparable within an allelic series)"
CGAGCGCC,binding signal,SHOX [1],"7.01 upbm affinity estimate (log intensity, higher = more binding, comparable within an allelic series)"
same,binding signal,HOXA4 [8],"9.78 upbm affinity estimate (log intensity, higher = more binding, comparable within an allelic series)"
same,binding signal,HOXA4 [10],"9.82 upbm affinity estimate (log intensity, higher = more binding, comparable within an allelic series)"
same,binding signal,SHOX [4],"7.09 upbm affinity estimate (log intensity, higher = more binding, comparable within an allelic series)"
same,binding signal,HOXA4 [11],"9.8 upbm affinity estimate (log intensity, higher = more binding, comparable within an allelic series)"
same,binding signal,HOXA4 [12],"9.91 upbm affinity estimate (log intensity, higher = more binding, comparable within an allelic series)"
AGTAAACG,binding signal,SHOX [1],"8.05 upbm affinity estimate (log intensity, higher = more binding, comparable within an allelic series)"
GGGCAGAC,binding signal,SHOX [1],"7.12 upbm affinity estimate (log intensity, higher = more binding, comparable within an allelic series)"
same,binding signal,VENTX [14],"7.99 upbm affinity estimate (log intensity, higher = more binding, comparable within an allelic series)"
same,binding signal,VENTX [15],"8.2 upbm affinity estimate (log intensity, higher = more binding, comparable within an allelic series)"
same,binding signal,PAX4 [16],"9.48 upbm affinity estimate (log intensity, higher = more binding, comparable within an allelic series)"
same,binding signal,VENTX [17],"8.13 upbm affinity estimate (log intensity, higher = more binding, comparable within an allelic series)"
same,binding signal,PAX4 [18],"9.45 upbm affinity estimate (log intensity, higher = more binding, comparable within an allelic series)"
same,binding signal,PAX4 [19],"9.48 upbm affinity estimate (log intensity, higher = more binding, comparable within an allelic series)"
same,binding signal,SHOX [4],"7.25 upbm affinity estimate (log intensity, higher = more binding, comparable within an allelic series)"
same,binding signal,PAX4 [20],"9.22 upbm affinity estimate (log intensity, higher = more binding, comparable within an allelic series)"
same,binding signal,PAX4 [21],"9.21 upbm affinity estimate (log intensity, higher = more binding, comparable within an allelic series)"
same,binding signal,PAX4 [22],"9.33 upbm affinity estimate (log intensity, higher = more binding, comparable within an allelic series)"
CCGGTCTC,binding signal,SHOX [1],"7.18 upbm affinity estimate (log intensity, higher = more binding, comparable within an allelic series)"
same,binding signal,VENTX [14],"8.15 upbm affinity estimate (log intensity, higher = more binding, comparable within an allelic series)"
same,binding signal,VENTX [15],"8.23 upbm affinity estimate (log intensity, higher = more binding, comparable within an allelic series)"
same,binding signal,HOXA7 [23],"8.45 upbm affinity estimate (log intensity, higher = more binding, comparable within an allelic series)"
same,binding signal,ALX4 [24],"8.33 upbm affinity estimate (log intensity, higher = more binding, comparable within an allelic series)"
same,binding signal,VENTX [17],"8.1 upbm affinity estimate (log intensity, higher = more binding, comparable within an allelic series)"
same,binding signal,ALX4 [25],"8.34 upbm affinity estimate (log intensity, higher = more binding, comparable within an allelic series)"
same,binding signal,SHOX [4],"7.23 upbm affinity estimate (log intensity, higher = more binding, comparable within an allelic series)"
same,binding signal,VAX1 [26],"7.31 upbm affinity estimate (log intensity, higher = more binding, comparable within an allelic series)"
same,binding signal,VAX1 [27],"7.3 upbm affinity estimate (log intensity, higher = more binding, comparable within an allelic series)"
same,binding signal,HOXA7 [28],"8.44 upbm affinity estimate (log intensity, higher = more binding, comparable within an allelic series)"
same,binding signal,VAX1 [29],"7.04 upbm affinity estimate (log intensity, higher = more binding, comparable within an allelic series)"
AATAACGC,binding signal,SHOX [1],"8.74 upbm affinity estimate (log intensity, higher = more binding, comparable within an allelic series)"
same,binding signal,HOXA4 [8],"10.2 upbm affinity estimate (log intensity, higher = more binding, comparable within an allelic series)"
same,binding signal,HOXA4 [11],"11.2 upbm affinity estimate (log intensity, higher = more binding, comparable within an allelic series)"
same,binding signal,HOXA4 [12],"10.4 upbm affinity estimate (log intensity, higher = more binding, comparable within an allelic series)"
CCAGGGAC,binding signal,SHOX [1],"7.08 upbm affinity estimate (log intensity, higher = more binding, comparable within an allelic series)"
same,binding signal,HOXC9 [30],"9.47 upbm affinity estimate (log intensity, higher = more binding, comparable within an allelic series)"
same,binding signal,HOXB6 [9],"8.97 upbm affinity estimate (log intensity, higher = more binding, comparable within an allelic series)"
same,binding signal,HOXC9 [31],"9.52 upbm affinity estimate (log intensity, higher = more binding, comparable within an allelic series)"
same,binding signal,MSX2 [32],"9.5 upbm affinity estimate (log intensity, higher = more binding, comparable within an allelic series)"
same,binding signal,SHOX [4],"7.17 upbm affinity estimate (log intensity, higher = more binding, comparable within an allelic series)"
same,binding signal,HOXC9 [33],"9.51 upbm affinity estimate (log intensity, higher = more binding, comparable within an allelic series)"
same,binding signal,MSX2 [34],"9.58 upbm affinity estimate (log intensity, higher = more binding, comparable within an allelic series)"
same,binding signal,HOXC9 [35],"9.62 upbm affinity estimate (log intensity, higher = more binding, comparable within an allelic series)"
same,binding signal,MSX2 [36],"9.57 upbm affinity estimate (log intensity, higher = more binding, comparable within an allelic series)"
same,binding signal,HOXB6 [13],"8.99 upbm affinity estimate (log intensity, higher = more binding, comparable within an allelic series)"
TTAGGAAA,binding signal,SHOX [1],"8.58 upbm affinity estimate (log intensity, higher = more binding, comparable within an allelic series)"
AATATCGA,binding signal,SHOX [1],"8.49 upbm affinity estimate (log intensity, higher = more binding, comparable within an allelic series)"
ACGTAATC,binding signal,SHOX [1],"8.86 upbm affinity estimate (log intensity, higher = more binding, comparable within an allelic series)"
